Pol eta inh-1 = qHTS for Inhibitors of Polymerase Eta | actives 1.2% (n = 390,000) | DNA polymerase eta (Homo sapiens), Q9Y253 | Potency, µM (series often up to 114 µM), without a hit: at the highest dose activity change, negative = inhibition, actives largely listed as inhibitors | recombinant Pol eta, fluorescent DNA replication assay | AID 588591, 2011; note: potency is the fitted concentration of half-maximal effect; % is set by controls: 0 for no effect and ±100 for the full control effect
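Fluorescent replication assay: 50 nM final substrate added after a 15 min room-temperature compound preincubation with 10 nM enzyme. Signal taken at 0 min and again at 10 min.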
WRN inhibitor = qHTS for Inhibitors of WRN Helicase. Bifunctional 3'-5' exonuclease/ATP-dependent helicase WRN (Homo sapiens), Q14191. AID 651768, 2012. WRN helicase unwinding, fluorescent forked duplex, kinetic. actives 0.46% (n = 360,000). Potency, µM (top dose mostly 114 µM), for the others: top-dose activity change, negative = inhibition, most hits filed as inhibitors; note: potency is the fitted concentration of half-maximal effect; % is set by controls: 0 for no effect and ±100 for the full control effect; nearly all actives have a fitted effect of over 55% in size
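Screening of the MLSMR collection measured strand separation of a quenched forked DNA duplex (100 nM) by 20 nM WRN with 2 mM ATP, all final. Compounds were preincubated with enzyme 15 min at room temperature.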
PI5P4K alpha inh = qHTS for Inhibitors of phosphatidylinositol 5-phosphate 4-kinase (PI5P4K); Phosphatidylinositol 5-phosphate 4-kinase type-2 alpha (Homo sapiens), P48426; PI5P4Kalpha enzyme, ADP-Glo luminescence, 60 min; stronger effect = lower value; max response, %; actives 1.2% (n = 330,000); AID 652105, 2013; active = max response of -50% or lower; inconclusive = between -30% and -50%; inactive = -30% or higher; note: value at the top dose of about 77 µM; % is set by controls: 0 for no effect and ±100 for the full control effect
Target sequence (P48426 whole entry, looked up): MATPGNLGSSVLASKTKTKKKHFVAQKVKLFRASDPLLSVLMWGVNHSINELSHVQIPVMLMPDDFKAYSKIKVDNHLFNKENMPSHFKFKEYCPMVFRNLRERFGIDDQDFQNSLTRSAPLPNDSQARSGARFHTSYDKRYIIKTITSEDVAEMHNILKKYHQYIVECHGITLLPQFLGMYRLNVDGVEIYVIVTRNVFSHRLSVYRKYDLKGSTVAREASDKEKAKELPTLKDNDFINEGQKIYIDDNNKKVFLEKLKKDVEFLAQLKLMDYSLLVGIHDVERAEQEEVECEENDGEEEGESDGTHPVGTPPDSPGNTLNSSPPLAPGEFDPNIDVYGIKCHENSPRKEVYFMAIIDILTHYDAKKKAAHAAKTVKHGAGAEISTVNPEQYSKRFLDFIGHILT
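Human PI5P4Kalpha with substrate in 0.038 M HEPES pH 7.4, 0.28 mM EGTA, 0.1% CHAPS, 5% DMSO; reaction started with 5 microM ATP (final), 60 min at room temperature. ADP formed read by ADP-Glo luminescence.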
Pol kappa inh-1 = qHTS for Inhibitors of Polymerase Kappa; Potency, µM (top dose mostly 107 µM), for the others: top-dose activity, negative = inhibition, usual class: inhibitors; actives 0.53% (n = 400,000); purified Pol kappa, fluorescent DNA synthesis assay, 10 min; DNA polymerase kappa (Homo sapiens), Q9UBT6; AID 588579, 2011; note: potency is the fitted concentration of half-maximal effect; % is set by controls: 0 for no effect and ±100 for the full control effect
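50 nM final substrate added after 15 min RT preincubation of 10 nM Pol kappa with compound; fluorescence read at 0 and 10 min.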
Pol iota inh = qHTS for Inhibitors of Polymerase Iota; DNA polymerase iota (Homo sapiens), Q9UNA4; AID 588590, 2011; actives 1% (n = 390,000); Pol iota fluorescent replication assay, 10 min; Potency, µM (top dose mostly 115 µM), without a hit: at the highest dose activity, negative = inhibition, hits mostly inhibitors; note: potency is the fitted concentration of half-maximal effect
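Fluorescent replication assay read twice, at 0 min and 10 min after adding 50 nM (final) substrate. Enzyme (10 nM) and compounds were first incubated 15 min at room temperature; enzyme-free buffer wells were negative controls.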
POLB inh = qHTS Assay for Inhibitors of DNA Polymerase Beta; P06746; Pol beta primer extension/strand displacement, fluorescence kinetic; Potency, µM (highest dose often 114 µM), inactives show at the top dose activity change, negative = inhibition, hits mostly inhibitors; actives 1.3% (n = 340,000); AID 485314, 2010; note: potency is the fitted concentration of half-maximal effect; % is set by controls: 0 for no effect and ±100 for the full control effect
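Values derive from four-parameter Hill fits of normalized kinetic data: reads at 0 and 10 min following addition of 50 nM substrate to 10 nM Pol beta preincubated 15 min with compound.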
BAZ2B confirm = qHTS Assay for Inhibitors of BAZ2B: Hit Validation. shares compounds with Pol kappa inh-1. AlphaScreen BAZ2B / biotin-H3K14Ac peptide displacement. Potency, µM, usual class: inhibitors. actives 100% (n = 25); calls by dose curve
AlphaScreen ctr = qHTS Assay for Inhibitors of BAZ2B: Hit Validation in AlphaScreen Counterscreen. shares compounds with Pol kappa inh-1. AlphaScreen biotin-His6 peptide bead counterscreen, signal decrease. Potency, µM (top dose mostly 57.1 µM), for inactives: top-dose activity change, negative = inhibition, usual class: inhibitors. 25 tested, under 10 active. AID 588859, 2011;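 active = clear concentration-dependent signal drop in the bead assay lacking the target, so a primary-screen artifact; inconclusive = weak, partial or single-dose response; inactive = no response, so a real primary hit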
TbPGK inh = qHTS for inhibitors of Phosphogylcerate Kinase: Hit Validation Screen; shares compounds with Pol kappa inh-1; TbPGK coupled GAPDH assay, Kinase-Glo luminescence; Potency, µM (doses to about 57.5 µM), inactives show at the top dose activity change, negative = inhibition, hits mostly inhibitors; actives 79% (n = 500); AID 686980, 2013; note: potency is the fitted concentration of half-maximal effect; % is set by controls: 0 for no effect and ±100 for the full control effect; nearly all actives have a fitted effect of over 65% in size
Pol iota confirm = qHTS for Inhibitors of Polymerase Iota: Confirmatory Assay for Cherry-picked Compounds; shares compounds with Pol kappa inh-1; Pol iota primer extension, TAMRA/BHQ fluorescence; Potency, µM, most hits filed as inhibitors; actives 77% (n = 1,500); AID 720496, 2013; note: potency is the fitted concentration of half-maximal effect
GALK confirm = Confirmation Assay for Inhibitors of Human Galactokinase (GALK). purified GALK, Kinase-Glo ATP depletion luminescence. shares compounds with Pol eta inh-1. Potency, µM (highest dose often 115 µM), for inactives: at the highest dose activity, negative = inhibition, most hits filed as inhibitors. actives 70% (n = 150). AID 2015, 2009
Redox cycling = Confirmatory Assay for Inhibitors of Human Galactokinase (GALK): Phenol-HRP redox assay counterscreen. shares compounds with Pol eta inh-1. Phenol red-HRP H2O2 redox cycling, absorbance 600 nm. Potency, µM (doses to about 115 µM), without a hit: top-dose activity change, negative = H2O2 signal, hits mostly inhibitors. actives 40% (n = 150). AID 2035, 2009
HEK293 tox = Secondary Assay for Inhibitors of Human Galactokinase (GALK): HEK-293 Cell Viability Assay; Potency, µM (doses to about 46.1 µM), for inactives: top-dose activity change, negative = cytotoxicity, usual class: inhibitors; shares compounds with Pol eta inh-1; actives 10% (n = 170); HEK-293 viability, ATP luminescence (CellTiter-Glo), 24/48 h; AID 2547, 2010; note: potency is the fitted concentration of half-maximal effect; % is set by controls: 0 for no effect and ±100 for the full control effect
Pol kappa inh-2 = qHTS for Inhibitors of Polymerase Kappa: Confirmatory Assay for Cherry-picked Compounds; Potency, µM, most hits filed as inhibitors; purified Pol-kappa, fluorescent strand-displacement substrate; actives 76% (n = 920); shares compounds with Pol eta inh-1; note: potency is the fitted concentration of half-maximal effect
Pol eta inh-2 = qHTS for Inhibitors of Polymerase Eta: Confirmatory Assay for Cherry-picked Compounds | shares compounds with Pol eta inh-1 | Pol eta primer extension, TAMRA/BHQ fluorescence, 10 min | Potency, µM, most hits filed as inhibitors | actives 64% (n = 2,600); note: potency is the fitted concentration of half-maximal effect
The depositor's hits bear a star; ? = inconclusive; . = no result given; [ ] = remark or other dose. Sampled rows, rich in hits. Any-hit rate of the full collection: about 2.8%. Unless noted, calls come from the whole dose curve; as a rule, active = well fitted curve in the direction sought with a large enough effect; inconclusive = small, poorly fitted or top-dose-only effect, or another doubt; inactive = no such curve, though single readings can be large; an effect the other way counts as inactive or inconclusive.

SMILES	Pol eta inh-1	WRN inhibitor	PI5P4K alpha inh	Pol kappa inh-1	Pol iota inh	POLB inh	Pol iota confirm	Pol kappa inh-2	Pol eta inh-2	others
COC(=O)C1=C(C(=O)OC)SC2(S1)C(C(=O)OC)=C(C(=O)OC)Sc1c2ssc1=O	-6%	13µM*	?	-6%	-16%	.	.	.	.
Cc1ncc2n1-c1ccc(Cl)cc1C(c1ccccc1F)=NC2O (stereo not given)	.	.	.	16%[60.1 µM]	.	.	.	.	.
O=C1C(=O)c2ccccc2-c2ccccc21	2.5µM*	-30%	-5	-8%	0.71µM*	?	.	.	.	TbPGK inh=4.1µM*;GALK confirm=1.9µM*;Redox cycling=0.84µM*;HEK293 tox=7.1µM*
C[n+]1c2ccccc2nc2ccc(NCCO)cc21	40µM*	4.7µM*	-24	45µM*	?	28µM*	75*	42*	67*
CN(C(=O)Cc1ccc(Cl)c(Cl)c1)C(CN1CCCC1)c1cccc(N=C=S)c1 (stereo not given)	.	.	.	5%[19.4 µM]	.	.	.	.	.
CC(C)c1ccc(NC(=O)C2CCC(CNS(=O)(=O)c3ccc4c(c3)CCCC(=O)N4)CC2)cc1 (stereo not given)	-12%	.	.	19%	?	14%	.	.	.
COC(=O)CCCc1[se]c2ccccc2c1I	.	.	.	-16%[60.1 µM]	.	.	.	.	.
CCOP(=S)(OCC)Oc1ncn(-c2ccccc2)n1	.	.	.	17%[60.1 µM]	.	.	.	.	.
CC[C@H](C)[C@H](NC(=O)[C@@H](N)Cc1ccc(O)cc1)C(=O)NCC(=O)N[C@@H](CO)C(=O)N[C@@H](CCCN=C(N)N)C(N)=O	.	.	.	19%[60.1 µM]	.	.	.	.	.
C=CCn1c(CSc2ccccc2[N+](=O)[O-])n[nH]c1=S	13µM*	40µM*	-74*	50µM*	8.9µM*	10µM*	53*	.	24*
COc1ccc(CCNc2nc3c(c(=O)n(C)c(=O)n3C)n2Cc2ccc(F)cc2)cc1OC	-21%	.	.	-6%	31%	3%	.	.	.
CCOC(=O)C1=C(C)N=c2s/c(=C\c3ccc(OCC(=O)O)cc3)c(=O)n2C1c1ccc(Cl)cc1 (stereo not given)	?	?	0	50µM*	?	22µM*	21*	.	.	BAZ2B confirm=14*;AlphaScreen ctr=-19%;TbPGK inh=4.6µM*
COc1ccc2nc(NC(=O)c3nc(S(=O)(=O)Cc4cccc(C)c4)ncc3Cl)sc2c1	79µM*	.	.	?	?	32µM*	75*	.	?
CC[C@]12C=CCN3CC[C@@]4(c5ccc(OC)cc5N(C)[C@H]4[C@@](O)(C(=O)OC)[C@@H]1OC(C)=O)C32 (stereo not given in full)	.	.	.	9%[60.1 µM]	.	.	.	.	.
CC(C)c1ccc(C(c2c(O)c3ccccc3oc2=O)c2c(O)c3ccccc3oc2=O)cc1	22µM*	-15%[11.6 µM]	-15	.	.	.	?	38*	?
CNc1ccc2nc3ccccc3[n+](C)c2c1	50µM*	3µM*	4	20µM*	35µM*	28µM*	75*	19*	67*
CC[C@H](CO)NC(=O)[C@H]1C=C2c3cccc4[nH]cc(c34)C[C@@H]2N(C)C1	.	.	.	-5%[12 µM]	.	.	.	.	.
C=CCN1C(=O)/C(=C/c2ccc3c(c2)CCCN3CCC)C(=O)NC1=S	71µM*	56µM*	?	?	?	?	.	.	67*
NC(=O)c1ccc(N=Cc2c(O)n(Cc3ccco3)c(=O)[nH]c2=O)cc1	22µM*	50µM*	-79*	50µM*	11µM*	?	30*	30*	48*	TbPGK inh=9.2µM*

Screening results deposited in PubChem BioAssay by National Center for Advancing Translational Sciences (NCATS).
